Assay results reported in PubChem BioAssay AID687001 (Broad Institute, 2013).
Potency and affinity values are given separately. Active and inactive are the calls of the source.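 How the source made its calls: active means signal-lowering compounds whose fitted half-maximal concentration is at or below twice the top tested dose in every run; inconclusive means runs disagree, flat 30 to 70% inhibition, or poor curve fit; inactive means the rest.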

target: Protein S100-A4 (Homo sapiens) (UniProt P26447); experiment: S100A4-myosin IIA binding inhibitor potency, dose response, biochemical, fluorescence polarization, cherry-picked hits (AID 687001); conditions: FP, S100A4/TAMRA-myosin IIA peptide binding; series mostly up to 11 µM
Sequence (P26447 whole entry, looked up): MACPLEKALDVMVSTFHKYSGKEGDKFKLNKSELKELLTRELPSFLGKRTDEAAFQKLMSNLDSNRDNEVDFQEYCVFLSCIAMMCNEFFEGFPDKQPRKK

SMILES	outcome
CC(C)(C)[C@H]1COC(=O)CC/C=C\C[C@H](CC(=O)N(CCO)Cc2ccccc2)C(=O)N1	inactive
COc1ccc(-c2cc(C(=O)NC3CC3)c3ccccc3n2)cc1	inactive
Cc1cc(C)n2nc(Sc3ncccc3[N+](=O)[O-])nc2n1	inactive
Cc1cccc(Nc2c3c(nc4ccccc24)CCC3)c1	inactive
Cc1oc(-c2ccccc2Cl)nc1CSCC(=O)O	inactive
Cc1noc(C)c1S(=O)(=O)N(C)C[C@@H]1Oc2ccc(NC(=O)C3CC3)cc2CC(=O)N([C@@H](C)CO)C[C@H]1C	inactive
Cc1ccc(-c2csc(NC3OC(=O)c4ccccc43)n2)cc1 (centres undefined)	inactive
CCC(=O)Nc1ccc2c(c1)OC[C@H](C)N(C(=O)CC1CC1)C[C@H](C)[C@H](OC)CN(C)C2=O	inactive
CCOc1ccc(S(=O)(=O)N2CCCC(C(=O)NCC3CCCO3)C2)cc1Cl (centres undefined)	inactive
Cc1cccc(S(=O)(=O)N2C[C@@H]3[C@H](c4ccccc42)[C@H](CO)N3CC2CCOCC2)c1	inactive
Cc1noc(C)c1NC(=O)Nc1ccc2c(c1)C(=O)N([C@H](C)CO)C[C@@H](C)[C@@H](CN(C)S(=O)(=O)c1ccc(Cl)cc1)OCCCC[C@H](C)O2	inactive
O=C(CCc1ccccc1)Nc1sc2c(c1C(=O)O)CCCC2	inactive
CO[C@H]1CN(C)C(=O)c2ccc(NC(=O)C3CCCCC3)cc2OC[C@@H](C)N(Cc2nccs2)C[C@@H]1C	inactive
CCCNC(=O)N1CC[C@@H]2[C@@H](CO)N(C)c3ccc(-c4ccc(F)cc4)cc3[C@@H]21	inactive
CC1=CC(C)(C)NC(=S)N1C(C)c1ccccc1 (centres undefined)	inactive
COc1cccc(NC(=O)CC2Oc3ccccc3NC2=O)c1 (centres undefined)	inactive
CCCCOc1ccc(S(=O)(=O)N2CCN(c3ccc(N4CCN(CC)CC4)nn3)CC2)cc1	inactive
CN(C(=O)CCc1cn(C)c2ccccc12)c1ccc(Oc2cccnc2)cc1	inactive
Cc1ccc(CCNC(=O)c2ccc(CS(=O)(=O)c3ccccc3C)o2)cc1	inactive
CCCc1cc(=O)[nH]c(SCC(=O)N2CCc3ccccc32)n1	inactive

SMILES	outcome
NS(=O)(=O)c1ccc(NCc2cnc3ccccc3c2)cc1	inactive
CC(C)CC#Cc1ccc([C@@H]2[C@H](CO)N3C(=O)CN(C(=O)c4ccccn4)C[C@@H]23)cc1	inactive
C[C@@H]1CN([C@@H](C)CO)S(=O)(=O)c2ccc(Br)cc2O[C@@H]1CN(C)Cc1ccncc1	inactive
O=C(Cc1ccncc1)NCC[C@@H]1CC[C@@H](NC(=O)C2CCOCC2)[C@@H](CO)O1	inactive
COC(=O)[C@@H]1[C@@H](CO)[C@@H]2Cn3c(cccc3=O)[C@@H]2N1CC1CCOCC1	inactive
CN1C(C(=O)Nc2ccc(OC(F)(F)F)cc2)=CC(c2ccco2)=NS1(=O)=O	inactive
COc1cccc(-c2ccc([C@H]3[C@H](CO)N4CCCCN(CC5CC5)C[C@@H]34)cc2)c1	inactive
O=C(C[C@H]1CC[C@H]2NC[C@H](O)COC[C@@H]2O1)NCCN1CCCCC1	inactive
CN1CCc2c(sc(NC(=O)C3COc4ccccc4O3)c2C(N)=O)C1 (centres undefined)	inactive
CC1CCCCC12NC(=O)N(CC(=O)OCC(=O)Nc1ccc(F)cc1[N+](=O)[O-])C2=O (centres undefined)	inactive
C[C@@H]1CN([C@@H](C)CO)S(=O)(=O)c2ccc(-c3cccc(C#N)c3)cc2O[C@@H]1CN(C)C(=O)c1ccc(F)cc1	inactive
COc1ccc(Cl)cc1NC(=O)CN(C)C(=O)CCCc1c[nH]c2ccccc12	inactive
O=C1CN(Cc2ccc(F)cc2)C[C@@H]2[C@@H](c3ccc(-c4ccccc4F)cc3)[C@H](CO)N12	inactive
Cc1c(C(=O)NCc2cccc([N+](=O)[O-])c2)sc(=O)n1Cc1cccc(F)c1	inactive
CCC(c1nc2ccccc2[nH]1)n1c(-c2cccnc2)nc2ccccc21 (centres undefined)	inactive
C[C@H]1CCCCO[C@H](CN(C)Cc2ccc(C(F)(F)F)cc2)[C@@H](C)CN([C@@H](C)CO)C(=O)c2cc(NC(=O)Nc3ccc4c(c3)OCO4)ccc2O1	inactive
O=C(c1ccc2c(c1)OCO2)N1CC(=O)N2[C@@H](CO)[C@H](c3ccc(C#Cc4ccccc4)cc3)[C@@H]2C1	inactive
COc1ccc(CNC(=O)CN(C(=O)CCC(=O)Nc2ccccn2)c2ccc(C)cc2)cc1	inactive
Cc1cc(OCC(=O)NCCc2c[nH]c3ccccc23)c2c(C)cc(=O)oc2c1	inactive
